Assay outcomes (PubChem BioAssay)
Hits are enriched below; roughly 4% of the tested compounds scored in any of these assays.
Peg3 prom inh: Peg3 promoter activity inhibition. HeLa PEG-Prom luciferase reporter, luminescence, overnight. inhibition, % at 20 µM. AID 588405. 360,000 compounds, 1.7% hits;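 active means inhibition of at least 50% at 20 µM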
TWEAK-Fn14 inh: TWEAK-Fn14 signaling inhibition; TWEAK-stimulated Fn14 reporter cells, luciferase luminescence, 8 h; inhibition, % at 10 µM; 360,000 compounds, 2% hits; AID 1159606; in the data active means inhibition above about 50%
EBV LMP1 NFkB: Epstein-Barr LMP1 NF-kappaB reporter inhibition | 350,000 compounds, 0.69% hits | LMP1-induced NF-kappaB luciferase reporter cells, luminescence | inhibition, % at 12.5 µM | AID 504558; in the data active means inhibition above about 41%; inconclusive means no clear call, values can overlap the other calls
TROY NFkB inh: TROY signaling inhibition. Q293 LMP1-TROYcd NF-kB luciferase reporter, 4 h. 360,000 compounds, 0.98% hits. inhibition, % at 10 µM. AID 1347056;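 active means compounds whose plate-normalised and pattern-corrected inhibition of the luciferase reporter signal at the single screening dose is 50% or more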
MITF TRPM1 inh: MITF TRPM1 promoter inhibition in SK-MEL-5 cells; SK-MEL-5 TRPM1 promoter luciferase, 24 h; inhibition, % at 12.5 µM; 330,000 compounds, 0.83% hits; AID 488899;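 active means mean inhibition across replicates of 60% or more, whatever share of single replicates reaches that level; inconclusive means some that reach 60%, reason not given; inactive means mean inhibition across replicates below 60%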
HIF-2a inh: inhibitors of HIF-2a; 786-0 RCC cells HIF-2a reporter, luciferase luminescence, overnight; inhibition, % at 18.8 µM; 360,000 compounds, 0.72% hits; AID 624352;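 active means inhibition of the luminescence signal of 40% or more relative to plate controls, in a single-dose primary screen at 18.75 µM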
Large screens that a line does not name were inactive.

N#CC1=C2N=C(N)c3c(sc4c3CCCCC4)N2C2=C(C(=O)CCC2)C1c1ccccc1 (stereo not given)	TROY NFkB inh 54
COc1ccc2[nH]c3c4c(ccc3c2c1)C(=O)C=CC4=O	Peg3 prom inh 117, TWEAK-Fn14 inh 72, MITF TRPM1 inh 79, HIF-2a inh 80
CCCCn1nc(C(=O)N(C)CC(=O)Nc2ccc(F)c(F)c2F)ccc1=O	none
CCN(CC)C1CCN(C(=O)CCn2nnnc2CN2CCOCC2)C1 (stereo not given)	none
CC(C)NC(=O)N(C)C[C@@H]1OCc2cnnn2CCCC(=O)N([C@H](C)CO)C[C@@H]1C	none (no result: MITF TRPM1 inh)
COc1cccc(CNc2ncnc3cc(Cl)ccc23)c1	none
O=C1C(=O)N(c2ccccn2)C(c2cccc([N+](=O)[O-])c2)/C1=C(/O)c1ccc(Br)cc1 (stereo not given)	none
CCOc1ccc(NC(=S)Nc2cccc3cnccc23)cc1	none
CCOC(=O)C1CCN(C(=O)Nc2ccc3nccnc3c2)CC1	none
O=C(c1ccc(S(=O)(=O)c2ccccc2Cl)c([N+](=O)[O-])c1)N1CCCCCC1	TWEAK-Fn14 inh 66
CCOc1cc(C(=O)O/N=C(\N)c2ccccn2)cc(OCC)c1OCC	Peg3 prom inh 84
COc1ccc(NC(=O)CN2C(=O)S/C(=C/c3cccn3-c3ccc(C(=O)O)cc3)C2=O)cc1	none
CNC(=O)N(O)C1N(NC(=O)Nc2ccccc2)C(=S)SC1(C)C (stereo not given)	none
COc1cc(C(=O)Nc2ccc3c(c2)OCO3)ccc1-n1cnnn1	none
CSc1nnc(CCCCCCCCc2nnc(SC)o2)o1	none
COc1ccc(C(=O)/C=C2\C(=O)Nc3ccc(Br)cc32)cc1	Peg3 prom inh 76
NC(N)=Nc1nc(-c2ccccc2)c2ccccc2n1	Peg3 prom inh 56.8
CCN(CC)S(=O)(=O)c1cccc(NC(=O)CC2CCCC2)c1	none
CCOC(=O)c1c(C)n(-c2ccc(C)cc2)c2ccc(OCC(O)CNCCCO)cc12 (stereo not given)	Peg3 prom inh 105, MITF TRPM1 inh 70
c1ccc2c(c1)C1=NCCN1c1ccccc1-2	Peg3 prom inh 104.3 (no result: MITF TRPM1 inh)
CCC(C)N1C(=O)S/C(=C/c2ccc(N3CCOCC3)cc2C)C1=O (stereo not given)	TWEAK-Fn14 inh 51
C[C@@]12C(=O)N(Cc3ccccc3)CC(=O)N1[C@H](/C=C/c1ccccc1)[C@@H]1C(=O)N(c3ccccc3)C(=O)[C@@H]12	EBV LMP1 NFkB 82 (no result: Peg3 prom inh, TWEAK-Fn14 inh, TROY NFkB inh, HIF-2a inh)
CCN1CCN(c2ccc(NC(=O)c3ccccc3F)cc2Cl)CC1	none
NNC(=O)c1ccc(N2CCc3ccccc32)c([N+](=O)[O-])c1	none
COc1ccc(-c2nn(-c3ccccc3)cc2/C=N/NC(=O)c2cccc(S(=O)(=O)Nc3ccccc3OC)c2)cc1	none
C[C@H](O)[C@@H]1CN2CCc3c([nH]c4ccc(-c5ccc6c(c5)OCO6)cc34)[C@@H]2C[C@@H]1N(C)C(=O)Nc1ccc(F)cc1	Peg3 prom inh 70 (no result: MITF TRPM1 inh)
CCOC(=O)c1ccc(Nc2nc(C)cc(C)n2)cc1	none
CCN1/C(=C/c2cc[n+](C)cc2)C=Cc2cc(C)ccc21	Peg3 prom inh 61, MITF TRPM1 inh 70
O=C1Nc2ccccc2/C1=C\C(=O)c1ccccc1	Peg3 prom inh 65
Cc1ccc(NC(=O)COc2ccccc2[N+](=O)[O-])nc1	TWEAK-Fn14 inh 58
Cc1ccccc1CNC(=O)C(=O)NCCC1CCCCN1S(=O)(=O)c1cccs1 (stereo not given)	none
CCc1nc2ccc(C(=O)Nc3ccc(OC)c(OC)c3)cn2c1N(C)CCC(C)C	none (no result: EBV LMP1 NFkB, MITF TRPM1 inh)
CCOCCC(=O)Nc1ccc2c(c1)c(=O)n(C)n2C/C=C/c1ccccc1	none (no result: EBV LMP1 NFkB, MITF TRPM1 inh)
CC(=O)Oc1ccc(N(C(C)=O)S(=O)(=O)c2ccccc2)c2ccccc12	none (no result: MITF TRPM1 inh)
N#Cc1ccc(NC(=O)Nc2ccc(Oc3ccc(NC(=O)Nc4ccc(C#N)cc4)cc3)cc2)cc1	Peg3 prom inh 57.2, TWEAK-Fn14 inh 105.3, TROY NFkB inh 61.8, MITF TRPM1 inh inconclusive
O=C(N=c1nc2ccccn2s1)c1ccccc1	TWEAK-Fn14 inh 94.9, TROY NFkB inh 58.8
COc1ccc(Cc2[nH]n3c(=O)c(Cl)c(C)nc3c2-c2ccccc2)cc1	TROY NFkB inh 69.4
C[C@H](Cc1ccccc1)Nc1ncnc2c1ncn2[C@@H]1O[C@H](CO)[C@@H](O)[C@H]1O	none
O=C(CCN1C(=O)/C(=C/c2ccccc2)SC1=S)Nc1ccccn1	none
C[C@@H]1COC(=O)[C@@H](CC(=O)OC(C)(C)C)C/C=C\C[C@H](CC(=O)NCCO)C(=O)N1	none
O=C(O)c1cccc(-c2nnn(Cc3ccccc3)n2)c1	none
O=C(NCCc1ccc(Cl)cc1)c1nnc(Cc2ccc(Cl)cc2)o1	none
O=C(CN1CCOCC1)Nc1nc(-c2ccc3c(c2)CCN3S(=O)(=O)c2ccccc2)cs1	TWEAK-Fn14 inh 52.8
CN(C)c1ccnc2sc(C(N)=O)c(N)c12	EBV LMP1 NFkB 56
CC[C@@H](C)[C@H](NC(=O)OC(C)(C)C)c1nnc(S(=O)(=O)Cc2cc(C)ccc2C)o1	Peg3 prom inh 105, TROY NFkB inh 73
CC1(C(=O)Nc2ccc3c(c2)OCCO3)CCN1C(=O)C1(c2ccc(Cl)cc2)CCC1 (stereo not given)	none (no result: EBV LMP1 NFkB, MITF TRPM1 inh)
O=C(CCl)Nc1cccc(Oc2ccccc2)c1	MITF TRPM1 inh 66
O=C1c2ccccc2C(=O)N1CCCn1c2ccc(Cl)cc2c2nc3ccccc3nc21	none
O=C(OCCOc1cccc(Cl)c1)c1ccc2ncsc2c1	none
CCOc1ccc(C(=O)N2CCCC(c3nc(-c4cccs4)no3)C2)cc1 (stereo not given)	TWEAK-Fn14 inh 62.8, TROY NFkB inh 63.6
Cc1[nH]nc2c1C(c1ccco1)C(C#N)=C(N)O2 (stereo not given)	none
O=C(CCNS(=O)(=O)c1ccc(Br)cc1)Nc1cccc(F)c1	TWEAK-Fn14 inh 99.2
COc1ccc(C)cc1NCC(=O)Nc1ccc(C(C)(C)C)cc1	none
Cc1ccc(S(=O)(=O)NC(=O)C2(C)CCN2C(=O)c2cccc(F)c2)nc1 (stereo not given)	none (no result: EBV LMP1 NFkB, MITF TRPM1 inh)
CCOC(=O)COc1cnc2ccccc2n1	none
Nc1nc(=S)c2ncn([C@@H]3O[C@H](CO)[C@@H](O)[C@H]3O)c2[nH]1	Peg3 prom inh 62.1, MITF TRPM1 inh 72.0
COC(=O)c1nc(NNC(=O)c2ccccc2)sc1-c1ccccc1	TWEAK-Fn14 inh 82
CS(=O)(=O)N1CCc2cc(-c3csc(NC(=O)Cc4cccs4)n3)ccc21	TWEAK-Fn14 inh 79.9
Cn1nnnc1SCSc1nnnn1C	none
COc1ccc(S(=O)(=O)NCC2CCC(C(=O)NCCCN3CCCC3=O)CC2)cc1 (stereo not given)	none
C=CCNCC(=O)N1N=C(c2ccc3ccccc3c2)CC1c1ccc(OC)cc1 (stereo not given)	Peg3 prom inh 66
Cc1ccc(O)c(C(=O)c2cnn(-c3ccccc3)c2)c1	none
CCC[C@H]1CN(c2ccccc2)C(=O)[C@@H]1CC(=O)NC	none (no result: MITF TRPM1 inh)
